Calls of active or inactive are those of the source.

A short description of assay [1]: optical density shifts of acrAB sulA E. coli – strain DRC41, OD650, 48 h, E. coli filamentation inducer project, primary screen (AID 1152).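 Note: E. coli MC1000 strain DRC41 lacking acrAB efflux pump and sulA.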 The note with it: higher = more signal, called active from +8 up or from −8 down.
Assay [2] in a line: probe aLefty1 binding on compound microarray – biochemical, small-molecule microarray, 635/667 nm fluorescence, primary screen (AID 1153).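 Note: score merges spot fluorescence with signal-to-noise ratio from the scanned slide images.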 To be noted: higher = more signal.
A short description of assay [3]: plasmodial surface anion channel blockers, osmotic lysis – cell-based, P. falciparum Indochina, OD700, 1 h, primary screen (AID 1154). To be noted: P. falciparum Indochina infected RBC osmotic lysis, higher = more signal, called active from +8 up or from −8 down.
The nature of assay [4]: plasmodial surface anion channel blockers, osmotic lysis – cell-based, P. falciparum Indochina, OD700, 2 h, primary screen (AID 1155).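 Note: lysis reports solute entry through the parasite surface anion channel PSAC.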 To be noted: P. falciparum Indochina infected erythrocytes, higher = more signal, called active from +8 up or from −8 down.
Assay [5] can be described thus: changes in parasitized red cell lysis, either direction – P. falciparum Indochina, OD700, 3 h, PSAC antagonist project, primary screen (AID 1156). To be noted: P. falciparum-infected erythrocytes, osmotic lysis, higher = more signal, called active from +8 up or from −8 down.
Assay [6] is described as follows: plasmodial surface anion channel blockers, osmotic lysis – cell-based, P. falciparum Indochina, OD700, 18 h, primary screen (AID 1157). To be noted: P. falciparum Indochina infected erythrocytes, osmotic lysis OD700, 18 h; higher = more signal, called active from +8 up or from −8 down.
A short description of assay [7]: S6 kinase pathway phospho-S6 level changes – cell-based, A549, cytoblot, luminescence, serum-stimulated, primary screen (AID 1158).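 Note: serum-stimulated A549 lung adenocarcinoma cells; signal is phosphorylated S6 detected by cytoblot immunostaining with HRP secondary.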 To be noted: 5 h, higher = more signal.
The target of assay [8] is NADPH oxidase 2 (Homo sapiens) (UniProt P04839). Nature of the assay: compounds shifting NOX2 Amplex Red fluorescence – cell-based, HEK293-NOX2, PMA-stimulated, NOX inhibitor project, primary screen (AID 1159). Note: test concentration not given here. The note with it: 45 min, higher = more signal, called active from +8 up or from −8 down.
The target of assay [9] is NADPH oxidase 4 (Homo sapiens) (UniProt Q9NPH5). Briefly: compounds shifting NOX4 Amplex Red fluorescence – cell-based, HEK293-NOX4, tetracycline-induced, NOX inhibitor project, primary screen (AID 1160). To be noted: HEK293-NOX4, Amplex Red H2O2 fluorescence, 45 min; higher = more signal, called active from +8 up or from −8 down.
In assay [10] the target is NADPH oxidase 5 (Homo sapiens) (UniProt Q96PH1). Briefly: compounds shifting NOX5 Amplex Red fluorescence – cell-based, HEK293-NOX5, NOX inhibitor project, primary screen (AID 1161). The note with it: HEK293-NOX5, ionomycin, 45 min, higher = more signal.
Assay [11] can be described thus: compound effects on lung adenocarcinoma cell viability – A549, calcein-AM fluorescence, 48 h, basal, profiling panel (AID 1162). Note: test concentration not given here. The note with it: higher = more signal.
Assay [12] in a line: compound effects on differentiated 3T3-L1 adipocyte viability – cell-based, 3T3-L1 adipocytes, calcein-AM fluorescence, 48 h, basal, profiling panel (AID 1163). Note: test concentration not given here. To be noted: 3T3-L1 adipocytes viability, higher = more signal.
Assay [13] can be described thus: compound effects on hepatocellular carcinoma cell viability – HepG2, calcein-AM fluorescence, 48 h, basal, profiling panel (AID 1164). Note: test concentration not given here. The note with it: higher = more signal.
Assay [14] can be described thus: compound effects on multiple myeloma cell viability – MM1S, calcein-AM fluorescence, 48 h, basal, profiling panel (AID 1165).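 Note: viability of MM1S multiple myeloma cells under basal unstimulated conditions; test concentration not given here.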 The note with it: higher = more signal.
Assay [15] in a line: calcein-AM signal in unstimulated myeloma cells – cell-based, calcein-AM fluorescence, 48 h, PK04 Diversity Set, profiling panel (AID 1166).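 Note: cells grown under basal conditions without added stimulus; test concentration not given here.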 To be noted: RPMI8226 myeloma viability, higher = more signal.
Assay [16] can be described thus: JC-1 mitochondrial signal, unstimulated HepG2 cells – cell-based, JC-1 fluorescence, 24 h, 100 nL compound, profiling panel (AID 1167). Note: test concentration not given here. To be noted: HepG2 mitochondrial potential, higher = more signal.
The nature of assay [17]: JC-1 mitochondrial signal, unstimulated adipocytes – cell-based, JC-1 fluorescence, 3T3-L1 adipocytes, 24 h, 100 nL compound, profiling panel (AID 1168). Note: test concentration not given here. To be noted: JC-1 mitochondrial fluorescence, higher = more signal, called active from +8 up or from −8 down.
A short description of assay [18]: JC-1 mitochondrial signal, unstimulated myeloma cells – cell-based, JC-1 fluorescence, RPMI8226, 24 h, 100 nL compound, profiling panel (AID 1169). Note: test concentration not given here. To be noted: JC-1 mitochondrial potential fluorescence, higher = more signal.
The nature of assay [19]: JC-1 mitochondrial signal, unstimulated MM1S myeloma – cell-based, JC-1 fluorescence, 24 h, 100 nL compound, profiling panel (AID 1170). Note: test concentration not given here. To be noted: MM1S mitochondrial potential, higher = more signal.
Assay [20] is described as follows: resazurin metabolic signal in A549 cells – cell-based, resazurin fluorescence, 24 h, PK04 Diversity Set, profiling panel (AID 1171). Note: test concentration not given here. The note with it: A549 viability, higher = more signal, called active from +8 up or from −8 down. In general terms: The colour change of resazurin is a common sign of viable cells or microbes.

NADPH oxidase 2 (Homo sapiens), sequence (P04839 whole entry, looked up): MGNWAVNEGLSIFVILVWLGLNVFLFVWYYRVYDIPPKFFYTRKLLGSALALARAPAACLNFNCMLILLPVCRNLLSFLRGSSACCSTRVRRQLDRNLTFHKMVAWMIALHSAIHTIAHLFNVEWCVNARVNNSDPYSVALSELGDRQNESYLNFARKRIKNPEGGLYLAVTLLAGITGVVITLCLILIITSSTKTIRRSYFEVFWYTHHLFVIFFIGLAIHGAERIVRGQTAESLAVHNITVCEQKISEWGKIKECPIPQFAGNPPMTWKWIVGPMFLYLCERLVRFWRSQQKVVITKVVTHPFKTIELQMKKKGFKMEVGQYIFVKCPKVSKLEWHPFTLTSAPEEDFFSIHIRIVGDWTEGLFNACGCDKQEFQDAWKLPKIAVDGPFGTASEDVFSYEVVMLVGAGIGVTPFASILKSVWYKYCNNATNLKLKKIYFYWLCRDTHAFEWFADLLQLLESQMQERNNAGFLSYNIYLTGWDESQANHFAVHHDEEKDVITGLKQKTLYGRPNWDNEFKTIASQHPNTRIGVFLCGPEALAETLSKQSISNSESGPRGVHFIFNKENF
NADPH oxidase 5 (Homo sapiens), sequence (Q96PH1 whole entry, looked up): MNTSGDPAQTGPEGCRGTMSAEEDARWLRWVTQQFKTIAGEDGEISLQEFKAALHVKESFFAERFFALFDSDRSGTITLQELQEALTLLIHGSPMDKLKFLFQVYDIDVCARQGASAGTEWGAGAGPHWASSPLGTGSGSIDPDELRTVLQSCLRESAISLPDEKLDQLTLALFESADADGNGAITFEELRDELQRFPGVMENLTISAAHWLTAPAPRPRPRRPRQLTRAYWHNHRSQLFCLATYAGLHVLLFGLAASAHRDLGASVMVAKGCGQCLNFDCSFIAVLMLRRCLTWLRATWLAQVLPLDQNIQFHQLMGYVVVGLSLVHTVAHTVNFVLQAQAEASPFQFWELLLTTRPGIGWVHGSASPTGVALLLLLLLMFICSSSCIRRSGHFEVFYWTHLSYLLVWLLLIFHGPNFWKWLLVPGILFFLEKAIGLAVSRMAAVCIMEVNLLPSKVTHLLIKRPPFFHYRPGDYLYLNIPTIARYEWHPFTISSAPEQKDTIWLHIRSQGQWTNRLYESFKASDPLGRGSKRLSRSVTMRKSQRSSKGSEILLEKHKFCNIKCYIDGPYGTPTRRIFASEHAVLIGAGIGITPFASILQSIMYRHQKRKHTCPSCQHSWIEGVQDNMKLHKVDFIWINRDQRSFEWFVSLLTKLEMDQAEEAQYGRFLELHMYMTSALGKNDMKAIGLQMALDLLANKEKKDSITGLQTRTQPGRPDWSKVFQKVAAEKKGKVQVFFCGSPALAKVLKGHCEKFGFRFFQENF
NADPH oxidase 4 (Homo sapiens), sequence (Q9NPH5 whole entry, looked up): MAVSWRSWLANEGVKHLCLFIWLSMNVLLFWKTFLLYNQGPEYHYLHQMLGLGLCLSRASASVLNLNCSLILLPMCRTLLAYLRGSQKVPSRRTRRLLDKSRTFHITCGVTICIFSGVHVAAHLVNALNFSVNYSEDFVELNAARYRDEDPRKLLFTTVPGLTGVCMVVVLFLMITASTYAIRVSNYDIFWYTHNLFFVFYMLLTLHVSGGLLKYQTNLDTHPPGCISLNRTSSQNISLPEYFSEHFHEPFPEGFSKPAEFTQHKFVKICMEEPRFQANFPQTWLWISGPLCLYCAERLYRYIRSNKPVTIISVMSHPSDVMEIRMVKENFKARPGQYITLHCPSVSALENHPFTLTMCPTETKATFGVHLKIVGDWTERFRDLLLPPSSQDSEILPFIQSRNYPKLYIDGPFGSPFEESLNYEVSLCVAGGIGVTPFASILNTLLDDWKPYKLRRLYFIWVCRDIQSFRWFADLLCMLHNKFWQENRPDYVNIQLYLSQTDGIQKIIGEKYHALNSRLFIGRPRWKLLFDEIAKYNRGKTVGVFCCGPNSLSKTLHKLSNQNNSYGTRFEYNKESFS

For the compound `CON=C[C@@H](C)[C@H](OCc1ccccc1)C(C)C`, the z-score in assay [1] was -2.85 (inactive); in [3], 0.0221 (inactive); in [4] it was 0.234 (inactive); in [5], 0.718 (inactive); in [6], -1.37 (inactive); in assay [7], 0.564. The z-score in assay [8] was -0.307 (inactive); in assay [9], -1.21 (inactive); in [10], -0.786; in [11], -1.1; in [12], 0.425; in [13], -0.0832. For the same compound, the z-score is -0.43 in assay [14]; -1.01 in assay [15]; 0.0714 in [16]; 0.634 (inactive) in assay [17]; -0.408 in [18]; 0.699 in assay [19]. Further, the z-score in assay [20] is 0.073 (inactive). The compound further registered a composite z-score in assay [2] of -0.378.
`CO[C@@H]1COC(=O)CC=C[C@@H](C)[C@@H]2C=C[C@H](O)[C@@H](COC(=O)CC=C[C@H]1C)O2`: the z-score in assay [1] was 0.988 (inactive); in assay [3], 0.872 (inactive); in [4], -0.28 (inactive); in assay [5] it was 0.178 (inactive); in assay [6], -0.213 (inactive); in [7] it was 1.2. Also, the z-score in assay [8] is 0.262 (inactive); in assay [9], 1.18 (inactive); in [10], 0.589; in [11], 1.26; in [12] it was 0.392; in assay [13] it was 0.764. In addition, the z-score in assay [14] was 0.425; in [15], 0.448; in assay [16] it was 0.598; in assay [17], 0.967 (inactive); in [18], -0.31; in assay [19], 0.658. Further, the z-score in assay [20] was 0.0324 (inactive). This compound yielded a composite z-score in [2] of -0.0984.
Take `CCN1C(=O)[C@H]2[C@H]3[C@H](O)[C@H](O)CC(=O)[C@H]3CC[C@H]2C1=O`: the z-score is 0.115 (inactive) in [1]; -0.0957 (inactive) in [3]; 0.143 (inactive) in assay [4]; -0.669 (inactive) in assay [5]; 0.0097 (inactive) in [6]; -0.276 in assay [7]. Further, the z-score in assay [8] was -0.676 (inactive); in assay [9] it was 0.471 (inactive); in [10], -0.156; in assay [11], 0.0697; in assay [12], 0.015; in [13] it was -0.0937. Besides, the z-score is 0.14 in [14]; -1.17 in [15]; -0.531 in assay [16]; -0.386 (inactive) in [17]; -0.0768 in assay [18]; 0.816 in [19]. The z-score in assay [20] was 0.26 (inactive). Moreover, the composite z-score in assay [2] is -0.0603.
Take `Cc1ccc(S(=O)(=O)NC(CCc2ccccc2)CC(=O)C(C)(C)C)cc1` (stereo not given): the z-score in [1] is -0.286 (inactive); in assay [3], 0.603 (inactive); in assay [4] it was 0.0974 (inactive); in [5], -0.573 (inactive); in assay [6] it was 0.124 (inactive); in [7], -0.566. Further, the z-score in assay [8] is -1.18 (inactive); in assay [9] it was 0.0624 (inactive); in assay [10] it was -0.868; in [11], 0.0378; in assay [12] it was -0.795; in assay [13], -0.869. Also, the z-score in assay [14] is 0.0642; in assay [15] it was -0.156; in assay [16], -0.696; in [17], -0.255 (inactive); in assay [18], -0.201; in assay [19], -0.236. Moreover, the z-score in assay [20] was 1.34 (inactive). In addition, in assay [2], the composite z-score was -0.125.
`CCOC(=O)[C@H](CC(C)C)NC(=O)CCC1CC(OC(=O)NCCc2ccc(F)cc2)CC2(CCCC(COC(=O)NCCOc3ccccc3)O2)O1` (stereo not given in full): the z-score is -0.221 (inactive) in [1]; 4.92 (inactive) in assay [3]; 0.394 (inactive) in assay [4]; 0.881 (inactive) in assay [5]; 0.323 (inactive) in assay [6]; 0.45 in [7]. Moreover, the z-score is 1.82 (inactive) in [8]; 0.31 (inactive) in assay [9]; 1.33 in [10]; -0.331 in assay [11]; 0.593 in [12]; -2.7 in [13]. For the same compound, the z-score in [14] is -3.46; in assay [15] it was -3.56; in assay [16] it was -1.82; in assay [17], 1.04 (inactive); in [18], -0.462; in assay [19], -0.0103. The z-score in assay [20] is 0.169 (inactive). The composite z-score in assay [2] was -0.263.
Turning to `CCOC(=O)NN=C1C[C@@H](O)[C@@H](O)[C@@H]2[C@@H]3C(=O)N(c4cccc(Oc5ccccc5)c4)C(=O)[C@@H]3CC[C@H]12`, the z-score is 0.0433 (inactive) in assay [1]; 1.6 (inactive) in assay [3]; -1.04 (inactive) in [4]; 0.0278 (inactive) in assay [5]; -1.58 (inactive) in assay [6]; 0.742 in [7]. The z-score in assay [8] is -0.515 (inactive); in [9] it was 0.209 (inactive); in assay [10] it was -1.33; in assay [11], 0.285; in [12] it was 1.01; in assay [13] it was -0.0233. Besides, the z-score in assay [14] was 0.0687; in assay [15] it was 0.443; in assay [16], 1.03; in [17] it was 0.675 (inactive); in assay [18] it was 0.00981; in assay [19], -1.56. Further, in assay [20], the z-score is -0.263 (inactive). This compound returned a composite z-score in assay [2] of -0.0958.
Take `C=CC[C@@H]1C=C[C@H](ON=C(C)CCC(=O)OC[C@H]2O[C@H](C#Cc3ccccc3)C=C[C@@H]2Oc2ccc(C)cc2)[C@@H](CO)O1`: the z-score is -1.44 (inactive) in assay [1]; 28 (active) in assay [3]; 6.05 (inactive) in assay [4]; 0.068 (inactive) in assay [5]; 1.57 (inactive) in assay [6]; -0.383 in assay [7]. The z-score was -0.367 (inactive) in assay [8]; 0.0773 (inactive) in [9]; -0.431 in assay [10]; 0.572 in assay [11]; -0.48 in assay [12]; -0.0329 in assay [13]. Also, the z-score in assay [14] was 0.551; in assay [15], -0.737; in assay [16] it was -0.429; in assay [17], -0.311 (inactive); in [18], -0.759; in assay [19] it was -1.08. Moreover, the z-score in assay [20] was 0.231 (inactive). Moreover, in assay [2], the composite z-score amounted to 0.0594.
In the case of `CC(C)CON=C1C[C@@H](O)[C@@H](O)[C@@H]2[C@@H]3C(=O)N(C[C@@H]4CCCO4)C(=O)[C@@H]3CC[C@@H]12`, the z-score in assay [1] is 0.93 (inactive); in assay [3], -0.441 (inactive); in assay [4], -0.379 (inactive); in assay [5] it was -0.611 (inactive); in [6], -0.21 (inactive); in assay [7], 0.324. Also, the z-score is 0.957 (inactive) in assay [8]; 0.816 (inactive) in assay [9]; -0.0365 in [10]; 0.18 in assay [11]; -0.149 in assay [12]; -0.622 in [13]. Also, the z-score in assay [14] was -0.61; in assay [15] it was -0.923; in assay [16], -0.49; in assay [17], 0.977 (inactive); in assay [18], -0.258; in assay [19] it was -0.0595. The z-score in assay [20] was 0.266 (inactive). In addition, the composite z-score in [2] was -0.0501.
Take `O=C1CCCC=C1C(CCc1ccccc1)OC(=O)c1ccc(Br)cc1` (stereo not given): the z-score in assay [1] was -0.303 (inactive); in assay [3] it was 10.6 (active); in [4] it was 0.748 (inactive); in assay [5], -0.295 (inactive); in assay [6], -0.364 (inactive); in assay [7] it was 0.307. The z-score was 1.36 (inactive) in assay [8]; 0.397 (inactive) in assay [9]; -1.5 in assay [10]; -0.281 in assay [11]; 0.893 in [12]; -0.318 in [13]. Moreover, the z-score is -3.42 in [14]; -2.69 in assay [15]; -0.158 in [16]; -1.15 (inactive) in [17]; -0.619 in [18]; -0.127 in assay [19]. The z-score in assay [20] is -0.251 (inactive). Moreover, the composite z-score in assay [2] is 0.16.

These data come from PubChem BioAssay.
